This passage reports Potency results from PubChem BioAssay AID1347076 (National Center for Advancing Translational Sciences (NCATS), 2019).

Among all 400,000 compounds or so, about 13,000 (3.2%) were called active. Where a call stands in place of a potency, no number is given. Roughly 18% stayed inconclusive and do not appear here. Calls follow the shape of the dose curve; as a rule, active = well fitted cell-killing curve with a large enough effect; inconclusive = small, poorly fitted or top-dose-only effect, or effect the other way; inactive = flat fitted curve, though single readings scatter. The full list was thinned out, with actives kept by preference.
Potency is read from the fitted curve at half-maximal effect.

This test can be described thus: qHTS assay for MDR1-selective chemotherapeutics: Primary screen using the drug-selected MDR subline cells KB-V1. Also: nearly all actives have a fitted effect of over 60% in size. The following applies: KB-V1 MDR cells viability, CellTiter-Glo, 72 h; series mostly up to 46.1 µM. The gist of the method:
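Cytotoxicity via CellTiter-Glo luminescence after 72 h compound exposure at 37 degrees C. Cells: drug-selected KB-V1 line, DMEM phenol-red free plus 10% FBS. Compounds tested at multiple concentrations; normalized data fitted to concentration-effect curves.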
Regarding `CCc1nn(CCCN2CCN(c3cccc(Cl)c3)CC2)c(=O)n1CCOc1ccccc1`, the Potency is 6.51 µM (active).

Turning to `COc1cccc(Nc2nc(N)c([N+](=O)[O-])c(NCc3ccco3)n2)c1`, the Potency result is “inactive”.

In the case of `CN1CCN(c2ccc([N+](=O)[O-])c(Sc3nc4ccccc4[nH]3)c2)CC1`, the Potency is 14.6 µM (active).

Regarding `CCCNC(=O)C1(C)CCCN(C(=O)c2cccc(OC(C)=O)c2C)C1` (stereo unspecified), the Potency result was “inactive”.

For the molecule `CCC(C(=O)Nc1cccc(Cl)c1C)n1nc(-c2ccc(C)cc2)ccc1=O` (stereo unspecified), the Potency result is “inactive”.

On to `Cc1ccc(-c2ccc(CN3C(C(C)C)C(=O)N(Cc4cn(CCC5OCCCO5)nn4)CCS3(=O)=O)cc2)cc1` (stereo unspecified), for which the Potency result is “inactive”.

As to `COCCNC(=O)C1(C)CCCN(Cc2cccc(F)c2)C1` (stereo unspecified), the Potency result was “inactive”.

Turning to `Cc1ccc(-c2noc(CSc3nnc(-c4ccccc4)n3C)n2)cc1`, the Potency result was “inactive”.

For the molecule `C=C1C=C(C(F)F)n2ncc(C(=O)NCCc3ccccc3OC)c2N1`, the Potency result is “inactive”.

In the case of `Cc1ccc(C)c(N2CCN(C(=O)C3CCC(CNS(=O)(=O)c4cccs4)CC3)CC2)c1` (stereo unspecified), the Potency result is “inactive”.

`Cc1ccc(OCCOc2cccc(/C=N/NC(N)=O)c2)cc1`: the Potency result is “inactive”.

For the molecule `Cc1ccc(O)c(CNc2nc3ccccc3n2C)c1`, the Potency was 16.4 µM (active).

With `COc1ccc(-c2noc(CSc3nnc(-c4ccccc4)n3-c3ccc(F)cc3)n2)c(OC)c1`, the Potency result was “inactive”.

As for `Nc1ncnc2c1ncn2[C@@H]1O[C@H](C(=O)NS(=O)(=O)c2c(Cl)nc3sccn23)[C@@H](O)[C@H]1O`, the Potency result is “inactive”.

Consider `CCOc1ccc(CCN2C(=S)N([C@@H](CC(C)C)CN3CCC[C@@H]3CN3C(=S)NC[C@@H]3Cc3ccc(O)cc3)C[C@@H]2CC(C)C)cc1`, for which the Potency result is “inactive”.

As for `O=C1Nc2ccccc2NC(c2ccc3c(c2)OCO3)=C1N(Cc1ccc(F)cc1)C(=O)c1ccco1`, the Potency result is “inactive”.

Turning to `CCn1cc(C(=O)N2CCN(C3CCCCC3)CC2)c2cc(OC)c(OC)cc2c1=O`, the Potency entry is “inactive”.

In the case of `Nc1nc2c(Br)ccc(Br)c2cc1C(=O)NCCc1ccccc1`, the Potency entry was “inactive”.

As to `O=C(CN1C(=O)c2cccc3cccc1c23)Nc1ccccc1`, the Potency result was “inactive”.

For the molecule `CCc1nc2ccc(C(=O)Nc3cc(-c4ccccc4)ccc3OC)cn2c1N(CC)CC(=O)N(C)C`, the Potency entry is “inactive”.

Turning to `COCCn1c(C)cc(C(=O)CSc2ncnc3sc4c(c23)CCC4)c1C`, the Potency result was “inactive”.

Take `Cc1nn(-c2ccccc2)c(Cl)c1/C=N/NC(=O)c1nn(C)cc1[N+](=O)[O-]`: the Potency result was “inactive”.

On to `COc1ccc(C(=O)Nc2ccc(N3CCC(C)CC3)cc2)cc1Br`, for which the Potency entry was “inactive”.

Consider `Cc1c(CCO)sc[n+]1CC(=O)c1ccc2ccccc2c1`, for which the Potency entry was “inactive”.

Regarding `Cc1ccc2nc(-c3ccco3)c(Cc3cccc(Cl)c3)n2c1`, the Potency result is “inactive”.

Take `CSc1ccc(S(=O)(=O)NCc2ccc(Cl)cc2)cc1`: the Potency was 23.1 µM (active).

Take `O=C1c2ccccc2C(c2nc3ccccc3[nH]2)N1c1ccccc1` (stereo unspecified): the Potency entry is “inactive”.

As to `CCc1nc2ccc(C(=O)NC3CCN(Cc4ccccc4)CC3)cn2c1N(C)CCN1CCOCC1`, the Potency result is “inactive”.

As to `CN(c1ccccc1)c1nc(N)c([N+](=O)[O-])c(NCc2ccco2)n1`, the Potency is 20.6 µM (active).

On to `O=C(CSc1nc2ccccc2c(=O)n1CCCO)NC1CC1`, for which the Potency entry was “inactive”.

For the molecule `COc1ccccc1CC1(C)C(=O)Nc2ccc(OC(F)(F)F)cc21` (stereo unspecified), the Potency result was “inactive”.

Turning to `CC(C)CC1C(=O)N(Cc2cn(Cc3ccco3)nn2)CCS(=O)(=O)N1Cc1ccc(-c2ccc(Cl)c(Cl)c2)cc1` (stereo unspecified), the Potency entry was “inactive”.

For the molecule `Cc1cc(C)cc(OCC(=O)NC(C)c2ccccc2)c1` (stereo unspecified), the Potency entry was “inactive”.

As for `O=C(c1ccccc1)c1cc(-c2ccccn2)c(N2CCOCC2)s1`, the Potency was 8.2 µM (active).

In the case of `CC(=O)NCCn1c(SCC(=O)Nc2ccc(C)cc2)nc2ccccc2c1=O`, the Potency result is “inactive”.

For `CCSc1nnc(-c2cc3c(s2)-c2ccccc2CC3)o1`, the Potency entry was “inactive”.

As to `Cc1ccnc(N2CCCC(C(=O)NC3CC3)C2)n1` (stereo unspecified), the Potency result is “inactive”.

Turning to `CC(=O)c1cccc(-c2cnc3c(NC=O)cc(-c4ccc(N5CCN(C)CC5)cc4)cn23)c1`, the Potency result is “inactive”.

Regarding `C=C1C(=O)OC2C1CCC(C)=CCCC1(C)OC21` (stereo unspecified), the Potency result was “inactive”.

`Cc1ccccc1NC(=O)c1cc(S(=O)(=O)Nc2cccc(C(=O)O)c2)ccc1Cl`: the Potency result was “inactive”.

For the molecule `COc1ccccc1N1CCN(Cc2ccc(OC)c3ccccc23)CC1`, the Potency is 16.4 µM (active).

With `Cc1cccc(COc2ccccc2/C=N/Nc2ccc([N+](=O)[O-])cc2)c1`, the Potency is 16.4 µM (active).

As for `CC(C)Nc1ncnc2c1ncn2[C@H]1CN(Cc2ccncc2)C[C@@H](CO)O1`, the Potency result was “inactive”.

`COc1ccc(/C(N)=N/OC(=O)Cc2ccccc2)cc1`: the Potency entry was “inactive”.

As to `COCC(=O)N(C)C[C@H]1Oc2cc(Br)ccc2S(=O)(=O)N([C@H](C)CO)C[C@H]1C`, the Potency entry was “inactive”.

Regarding `Cc1ccc(C(=O)CSc2nc3ccccc3c(=O)n2N)o1`, the Potency is 11.6 µM (active).

In the case of `O=c1oc2ccccc2cc1-c1cn(-c2ccccc2)c(=S)[nH]1`, the Potency was 5.8 µM (active).

Take `COC(=O)[C@@]12C[C@@H](CC(=O)NCCCCc3ccccc3)C(=O)N(Cc3ccccc3)C1=CCC(C)(C)C2`: the Potency is 23.1 µM (active).

As to `CCN(CC)CCN(C)C(c1ccnc2ccccc12)c1nnnn1-c1ccc2c(c1)OCCO2` (stereo unspecified), the Potency result is “inactive”.

For the molecule `COc1cccc(C(O)c2nc(-c3ccc(C)c(C)c3)cs2)c1` (stereo unspecified), the Potency result was “inactive”.

In the case of `Cc1ccc(CC2(C)C(=O)Nc3ccc(OC(F)(F)F)cc32)cc1` (stereo unspecified), the Potency result is “inactive”.

Turning to `Cc1csc(NCC(=O)c2c[nH]c3ccccc23)n1`, the Potency entry is “inactive”.

On to `Cc1ccc(NC(=O)Nc2cccnc2)cc1`, for which the Potency result was “inactive”.

As for `Cc1sc2ccccc2c1CNC[C@H]1O[C@@H](n2ccc(=O)[nH]c2=O)[C@H](O)[C@@H]1O`, the Potency entry was “inactive”.

With `CC(C)N1C(=O)c2ccccc2NC(=O)C1C(=O)NCc1cccs1` (stereo unspecified), the Potency entry is “inactive”.

With `CC1(C2CC2)NC(=O)N(CC(=O)N2CCN(c3ccccc3F)CC2)C1=O` (stereo unspecified), the Potency result is “inactive”.

Regarding `C=CCn1c2ccccc2c2nnc(SC(CC)C(=O)Nc3nc(C)c(C(=O)OCC)s3)nc21` (stereo unspecified), the Potency was 2.31 µM (active).

`OC[C@@H]1CN(Cc2cccs2)C[C@H](n2cnc3c(Nc4ccccc4)ncnc32)O1`: the Potency entry is “inactive”.

Turning to `Cc1cc(NC(=O)c2cc(-c3cccs3)on2)nn1Cc1ccc(Cl)cc1`, the Potency was 9.2 µM (active).

Consider `CC(=O)N1c2ccc(S(=O)(=O)N3CCCC(C(=O)Nc4cccc(Cl)c4)C3)cc2CC1C` (stereo unspecified), for which the Potency entry is “inactive”.

For `CC(C)CCNC(=O)C(C)N(C(=O)Cn1nnc(-c2ccc(F)cc2)n1)C1CCCC1` (stereo unspecified), the Potency result is “inactive”.

In the case of `CN1CCN(c2oc(-c3ccc(COc4ccc(Cl)cc4)o3)nc2C#N)CC1`, the Potency result is “inactive”.

Consider `Cc1ccc(C(C)C)cc1OCC(=O)Nc1ccccc1N1CCCC1`, for which the Potency entry was “inactive”.

Turning to `CC1(C(=O)NS(=O)(=O)c2ccccc2)CCN1C(=O)c1ccccc1` (stereo unspecified), the Potency entry is “inactive”.

Take `COc1cccc(CNc2nc3cc(-c4csc5ccccc45)sc3c(=O)n2C)c1`: the Potency result was “inactive”.

For the molecule `CCCCCc1c(-c2cccc(Br)c2)ncn1CCc1ccccc1OC`, the Potency was 11.6 µM (active).

Consider `C=C1C(=O)[C@]23C[C@H]1CCC2[C@@]1(C)C(C[C@@H]3O)[C@](C)(C(=O)O)CC[C@@H]1O` (stereo partly specified), for which the Potency entry was “inactive”.

In the case of `CNC(=O)c1ccc(CN(C)C(=O)c2cc(C3CC3)nc3c2cnn3C(C)C)cc1`, the Potency result was “inactive”.

For `C[C@H]1CCC(=O)N([C@H](CSc2ccccc2)Cc2ccccc2)CC1`, the Potency result was “inactive”.

Regarding `COC(=O)c1sccc1S(=O)(=O)N(CC(=O)Nc1ccc(C)c(F)c1)c1ccc(C)c(C)c1`, the Potency result is “inactive”.

For the molecule `COc1ccc(-c2cc(NC=O)c3ncc(-c4ccccc4)n3c2)cc1OC`, the Potency was 18.4 µM (active).

As to `CCOC(=O)C1=C(c2ccccc2)Nc2ncnn2C1c1ccc(Cl)cc1` (stereo unspecified), the Potency result was “inactive”.

Turning to `O=C(Nc1cccc(Cl)c1)c1cc([N+](=O)[O-])ccc1N1CCN(CCO)CC1`, the Potency result was “inactive”.

Turning to `CCN(CCCNC(=O)c1cc(Nc2ccc(OC)cc2)nc2ccccc12)c1cccc(C)c1`, the Potency entry was “inactive”.

Regarding `CCOC(=O)c1cn(Cc2cccc(C)c2)nn1`, the Potency result is “inactive”.

In the case of `CCc1c(-c2ccc(F)cc2)ncn1Cc1cccc(-c2ccccc2)c1`, the Potency is 23.1 µM (active).

As for `COc1ccccc1/C=C/C(=O)NC1CC2CCC1C2` (stereo unspecified), the Potency entry was “inactive”.

For the molecule `CCN(CC)S(=O)(=O)c1cc(C(=O)Nc2ccccn2)ccc1C`, the Potency was 23.1 µM (active).

Take `O=C1CC2(CCCCC2)Oc2ccc(OCC(=O)N3CCOCC3)cc21`: the Potency was 11.6 µM (active).

For `CCOc1ccc(-c2cc3nc(C4CCN(C(=O)OC(C)(C)C)CC4)c(C(=O)Nc4cccc(CC)c4)cn3n2)cc1`, the Potency entry was “inactive”.

Regarding `Cc1ccc(OCCSc2nc(-c3cccs3)nc3cc(=O)[nH]n23)cc1Cl`, the Potency result is “inactive”.

In the case of `COc1cc(OC)c2c(c1)OC(=O)CC2c1cc(OC)c(OC)c(OC)c1` (stereo unspecified), the Potency result is “inactive”.

In the case of `CCCNC(=O)C1(C)CCN1C(=O)C1(c2ccccc2)CC1` (stereo unspecified), the Potency entry is “inactive”.

Regarding `C[C@H]1CN(c2ccc(Br)cc2)C(=O)[C@@H]1CC(=O)Nc1ccc(Br)cc1`, the Potency entry was “inactive”.

For `CC(OC(=O)c1cccnc1Cl)C(=O)NC1CCCCC1` (stereo unspecified), the Potency entry was “inactive”.

Regarding `COc1ccnc2c1c(=O)n(Cc1cccc(F)c1)c(=O)n2C`, the Potency entry was “inactive”.

Turning to `COc1ccc(S(=O)(=O)N(C)C)cc1NC(=O)COC(=O)c1n[nH]c2ccccc12`, the Potency result was “inactive”.

On to `Cc1cccc(CC(=O)Nc2c3c(nn2-c2cccc(Cl)c2)CS(=O)C3)c1` (stereo unspecified), for which the Potency was 20.6 µM (active).

Take `O=C(COc1ccc(Br)cc1F)NC1CCN(Cc2ccccc2)CC1`: the Potency result is “inactive”.

On to `COc1ccc(C(C(=O)NC2CCCCC2)N(C(=O)CCl)c2ccccc2Cl)cc1` (stereo unspecified), for which the Potency result is “inactive”.

With `CCc1nc2ccc(C(=O)Nc3ccc(OC)c(OC)c3)cn2c1N(C)C(=O)c1cccc(OC)c1`, the Potency entry was “inactive”.

In the case of `C/C(=N\NC(=O)COc1c(C)cccc1C)c1cccs1`, the Potency result was “inactive”.

As to `Cc1cccc(-n2ncc(C(=O)N3CCN(c4ccc(Cl)cc4)CC3)c2C2CCN(C(=O)OC(C)(C)C)CC2)c1`, the Potency result is “inactive”.

As to `COc1ccc(C(=O)NNC(=S)NC(=O)c2ccccc2)cc1`, the Potency result is “inactive”.

In the case of `COc1cc(OC)cc(C(=O)N[C@H](C(=O)NNC(=O)c2ccc(Br)cc2)C(C)C)c1`, the Potency entry is “inactive”.

With `CN(C)C1CN(Cc2cn(Cc3ccccc3)nn2)S(=O)(=O)C1` (stereo unspecified), the Potency entry is “inactive”.

Regarding `COC(=O)C[C@@H]1C=C[C@@H](NC(=O)c2cccnc2)[C@@H](CO)O1`, the Potency result was “inactive”.

With `COc1ccc(S(=O)(=O)N2CCN(C(=S)NCC3CCCO3)CC2)cc1OC` (stereo unspecified), the Potency result was “inactive”.

For the molecule `C=CCOc1ccccc1/C=N/NC(=O)Cc1ccccc1`, the Potency result was “inactive”.

On to `NC(=O)Cn1cc(/C=N\NS(=O)(=O)c2ccccc2)c2ccccc21`, for which the Potency result was “inactive”.

For the molecule `COc1ccc(C(=O)NC2CC2)cc1OC1CCN(C/C=C/c2ccccc2)CC1`, the Potency was 16.4 µM (active).
